Here are results for four compounds from PubChem BioAssay (NCATS).

Experiment [1] is described as follows: qHTS profiling for inhibitors of Plasmodium falciparum (3D7) proliferation (AID 743322).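 Further: infected erythrocytes exposed to compound for 72 h before lysis; 100% = DMSO vehicle wells and 0% = 0.29 µM artemisinin.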 Conditions: P. falciparum 3D7 proliferation; at 28.7 µM (top of the series) unless noted. Summed up: (§1)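 Erythrocytes infected with P. falciparum (0.3% parasitemia, 2.5% hematocrit) incubated with compounds 72 h at 37 C, 5% CO2. Lysis with saponin/Triton buffer containing SYBR Green I, overnight at room temperature in the dark; DNA fluorescence (485/535 nm) normalised to 0.29 uM artemisinin and DMSO.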
In general terms: Quantitative high-throughput screening tests each substance at several concentrations.

The nature of experiment [2]: qHTS profiling for inhibitors of Plasmodium falciparum (HB3) proliferation (AID 743324; active means well fitted curve in the direction sought with a large enough effect; an effect the other way counts as inactive or inconclusive;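 further: 100% = DMSO vehicle wells and 0% = artemisinin-treated control wells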). The following applies: Plasmodium falciparum HB3 blood-stage proliferation; at 28.7 µM (top of the series) unless noted. In a few lines: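 P. falciparum HB3 grown in erythrocytes (0.3% parasitemia, 2.5% hematocrit final) with compound for 72 h at 37 C, 5% CO2. Parasite DNA detected by SYBR Green after saponin/triton lysis overnight; normalized to 0.29 uM artemisinin and DMSO.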

Experiment [3] in a line: qHTS profiling of the MIPE4 collection as inhibitors of Plasmodium falciparum (3D7) proliferation (AID 743344).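 Further: scaled between DMSO vehicle wells and 0.29 µM artemisinin as full inhibition.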 Conditions: P. falciparum 3D7 in erythrocytes, SYBR Green DNA fluorescence, 72 h; at 28.5 µM (top of the series) unless noted. Summed up: as §1
Experiment [4] is described as follows: qHTS profiling of the MIPE4 collection as inhibitors of Plasmodium falciparum (DD2) proliferation (AID 743345). The following applies: P. falciparum Dd2 in erythrocytes, SYBR Green DNA, 72 h; at 28.5 µM (top of the series) unless noted. In a few lines:
as §1

Experiment [5] can be described thus: qHTS profiling of the MIPE4 collection as inhibitors of Plasmodium falciparum (DD2) proliferation (Rep 2) (AID 743346). The following applies: P. falciparum Dd2 in erythrocytes, SYBR Green DNA, 72 h; at 28.5 µM (top of the series) unless noted. In a few lines: as §1
Experiment [6] is described as follows: qHTS profiling of the MIPE4 collection as inhibitors of Plasmodium falciparum (HB3) proliferation (AID 743347).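 Further: plate controls were DMSO vehicle wells for no effect and artemisinin wells for full effect.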 Conditions: P. falciparum HB3 in erythrocytes, SYBR Green DNA, 72 h; at 28.5 µM (top of the series) unless noted. In a few lines:
as §1

The nature of experiment [7]: Cell Proliferation Assay Versus the ED40515 IL2 Dependent ATL cell lines (AID 1053195; calls by dose curve). Conditions: ED40515 IL2-dependent ATL cells. Summed up:
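IL2-dependent ED40515 ATL cells grown with IL2, 1000 cells/well in phenol red-free RPMI + 5% FBS, exposed 48 hours at 37C. Viability by CellTiter-Glo luminescence after 15 min at RT; 9.2 uM bortezomib as control.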

A short description of experiment [8]: High-throughput drug toxicity screening in the BPDCN cell line Gen2.2 (AID 1224824).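 Further: cells exposed to compounds for 48 h before reading.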 The following applies: Gen2.2 BPDCN cells; at 45.8 µM (top of the series) unless noted. In a few lines: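 Gen2.2, 500 cells/well, phenol red-free RPMI/10% FBS/Pen-Strep; 48 h cpd, 37 °C/5% CO2; CTG lum, 15 min RT. Norm: DMSO = 100%, bortezomib 9.2 uM final = 0%.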
A short description of experiment [9]: High-throughput drug toxicity screening in the BPDCN cell line Cal-1 (AID 1224825). The following applies: Cal-1 BPDCN cell viability, qHTS; at 45.8 µM (top of the series) unless noted. In a few lines:
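500 Cal-1 cells/well, RPMI + glutamine + 10% FBS (phenol red-free); cpd added by pin tool; 48 h, 37C, 5% CO2; CTG 15 min RT, lumi read. Normalised: DMSO 100%, bortezomib 9.2 uM 0%.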

A short description of experiment [10]: qHTS assay for measurement of the activity of small molecule inhibitors on Zika virus induced Caspase-3 activity in human iPSC derived neural progenitor cells (hNPCs) (AID 1224857; active means well fitted curve in the direction sought with a large enough effect; an effect the other way counts as inactive or inconclusive; further: % of control where 0% means no effect; nearly all actives have a fitted effect of over 65% in size). Summed up:
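Quantitative HTS format: human iPSC neural progenitors, 1 h compound pretreatment, ZIKV 2 FFU/cell for 6 h at 37 C. Percent inhibition derived from luminescent caspase-3/7 signal between uninfected and infected controls.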

A short description of experiment [11]: qHTS assay for measurement of the activity of small molecule inhibitors on Zika virus induced Caspase-3 activity in human astrocytoma cells (AID 1224859; active means well fitted curve in the direction sought with a large enough effect; an effect the other way counts as inactive or inconclusive;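 further: plate controls were ZIKV-infected untreated cells for no effect and uninfected cells for full effect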). Summed up: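 Readout is luminescence from Caspase-Glo 3/7 added after a 6 h ZIKV infection (2 FFU/cell) of compound-pretreated (1 h) SNB-19 cells; data expressed as % inhibition versus uninfected and infected wells.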

The nature of experiment [12]: qHTS Screen of the MIPE 4.0 Collection Against Ewings Sarcoma (RDES) (AID 1259252; active means well fitted curve in the direction sought with a large enough effect; an effect the other way counts as inactive or inconclusive; further: nearly all actives have a fitted effect of over 35% in size; further: potency means the concentration at half of the fitted maximal effect). Summed up:
(§2)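 After a 4 h attachment period in RPMI/5% FBS, cells were pin-dosed with test compounds; DMSO served as negative and 9.2 uM bortezomib (final) as positive control. Luminescent CellTiter-Glo signal at 48 h defined viability.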

A short description of experiment [13]: qHTS Screen of the MIPE 4.0 Collection Against Ewings Sarcoma (TC32) (AID 1259256; active means well fitted curve in the direction sought with a large enough effect; an effect the other way counts as inactive or inconclusive; further: potency means the concentration at half of the fitted maximal effect; nearly all actives have a fitted effect of over 45% in size). Summed up:
as §2

A short description of experiment [14]: qHTS profiling for inhibitors of Plasmodium falciparum (DD2) proliferation (AID 743323). The following applies: lower = more inhibition; at 28.7 µM (top of the series) unless noted. In a few lines:
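1536-well qHTS; infected RBCs 0.3% parasitemia/2.5% Hct final; cpd 72 h 37 C 5% CO2; lysis buffer + SYBR Green I, o/n RT dark; FI 485/535; norm. to 0.29 uM artemisinin and DMSO, plate-stack corrected.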

The nature of experiment [15]: qHTS Screen of the MIPE 4.0 Collection Against Ewings Sarcoma (EW8) (AID 1259255; active means well fitted curve in the direction sought with a large enough effect; an effect the other way counts as inactive or inconclusive; further: potency means the concentration at half of the fitted maximal effect; nearly all actives have a fitted effect of over 35% in size). In a few lines:
as §2

Experiment [16] in a line: qHTS Screen of the MIPE 4.0 Collection Against Ewings Sarcoma (TC71) (AID 1259253; active means well fitted curve in the direction sought with a large enough effect; an effect the other way counts as inactive or inconclusive;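 further: 100% = DMSO-treated cells and 0% = medium-only wells without cells; nearly all actives have a fitted effect of over 40% in size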). Summed up:
as §2

The structures appear in SMILES notation. Records with an inconclusive call do not appear. Activity calls are given as the source filed them. Unless noted, how the calls were made is not given here.

In the case of `CCc1cncnc1N1CCN(Cc2nc3ccc(C(F)(F)F)cc3[nH]2)CC1`, the remaining parasite growth % (stronger effect = lower value) in experiment [1] is 24.3%. This compound had a remaining proliferation (% of control), lower = more inhibition in [2] of 14%. In experiment [3], the parasite growth, % of DMSO control was determined as 19.6%. Besides, the parasite growth remaining, % of DMSO control (lower = more inhibition) in experiment [4] is 33%. This compound registered a parasite growth, % of control (lower = inhibition) in experiment [5] of 27.9%. The growth, % of control in experiment [6] was 15.6%. Further, the Potency in experiment [7] is 1.18 µM (active); in experiment [12] it was 20.9 µM (active); in experiment [13], 16.6 µM (active). The cell viability, % of control (lower = more cytotoxic) in experiment [8] turned out to be 130%. Further, the viability (% of control) in experiment [9] amounted to 91.1%. The Potency result in experiment [10] and in [11] was “inactive” throughout.
Take `O=c1[nH]c(-c2ccc(C(F)(F)F)cc2)nc2c1CSCC2`: the remaining parasite growth % (stronger effect = lower value) in experiment [1] came out at 106%. Further, in experiment [14], the activity, percent of control turned out to be 103%. In experiment [2], this compound had a remaining proliferation (% of control), lower = more inhibition of 29.8%. This compound also returned a parasite growth, % of DMSO control in [3] of 74.2%. The compound further gave a parasite growth remaining, % of DMSO control (lower = more inhibition) in experiment [4] of 93.9%. Besides, in experiment [5], the parasite growth, % of control (lower = inhibition) was 74.7%. Further, the growth, % of control in experiment [6] is 86.7%. The Potency was 26.4 µM (active) in experiment [7], 23.5 µM (active) in experiment [12], 20.9 µM (active) in experiment [15] and 23.5 µM (active) in experiment [13]. The cell viability, % of control (lower = more cytotoxic) in experiment [8] was found to be 117%. The viability (% of control) in experiment [9] was found to be 114%. In addition, the Potency result in experiment [10] and in [11] was “inactive” in each case.
For `C[C@@H]1CN(Cc2ccc(F)cc2)[C@@H](C)CN1C(=O)c1cc2c(C(=O)C(=O)N(C)C)cn(C)c2cc1Cl`, the remaining parasite growth % (stronger effect = lower value) in experiment [1] was 69.2%. For the same compound, in [14], the activity, percent of control stood at 79.8%. In experiment [2], this compound registered a remaining proliferation (% of control), lower = more inhibition of 52.3%. The compound also yielded a parasite growth, % of DMSO control in [3] of 49.5%. Moreover, the parasite growth remaining, % of DMSO control (lower = more inhibition) in experiment [4] was 83.2%. For the same compound, the parasite growth, % of control (lower = inhibition) in experiment [5] was found to be 48.6%. In [6], the growth, % of control worked out at 47.5%. Besides, the Potency in [7] is 16.6 µM (active); in experiment [15], 23.5 µM (active). Also, the cell viability, % of control (lower = more cytotoxic) in experiment [8] was determined as 160%. Moreover, the viability (% of control) in [9] worked out at 70.3%. For the same compound, the Potency result in experiment [10] and in experiment [11] was “inactive” in each case.
On to `CCN(CC)CCCC(C)Nc1nc(C)cc(Nc2ccc3nc(C)cc(N)c3c2)n1` (centres undefined), for which the remaining parasite growth % (stronger effect = lower value) in experiment [1] was 29.9%. In addition, in experiment [14], the activity, percent of control came to 17.1%. The parasite growth, % of DMSO control in [3] turned out to be 25%. Further, in [4], the parasite growth remaining, % of DMSO control (lower = more inhibition) came out at 21.1%. In experiment [5], this compound displayed a parasite growth, % of control (lower = inhibition) of 14.4%. Also, the growth, % of control in experiment [6] was 20%. In experiment [7], the Potency is 18.7 µM (active). For the same compound, the cell viability, % of control (lower = more cytotoxic) in experiment [8] was determined as 55.4%. The viability (% of control) in experiment [9] worked out at 74.8%. In addition, the Potency entry in experiment [10], in experiment [11], in experiment [12] and in experiment [16] was “inactive” throughout.
